In the library only some 1.4% were active in any assay of this set; here they are far more common.
EPAC2 antagonist: qHTS for Antagonist of cAMP-regulated guanine nucleotide exchange factor 2 (EPAC2): primary screen; AID 720708, 2013; Rap guanine nucleotide exchange factor 4 (Homo sapiens), Q8WZA2; EPAC2 GEF exchange of Rap1B-BODIPY-GDP, fluorescence; 0.18% of 360,000 active; Potency, µM (top dose mostly 114 µM), actives largely listed as inhibitors; note: nearly all actives have a fitted effect of over 45% in size
EPAC2 agonist: qHTS for Agonist of cAMP-regulated guanine nucleotide exchange factor 4 (EPAC2): primary screen; Potency, µM (titrated, usually from 154 µM), actives largely listed as activators; 0.079% of 360,000 active; EPAC2 activation, biochemical qHTS; response scale: 100% = 6.5 mM cAMP response; Rap guanine nucleotide exchange factor 4 (Homo sapiens), Q8WZA2; AID 720711, 2013; note: nearly all actives have a fitted effect of over 50% in size
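Compounds were titrated in qHTS against a Rap1B-BODIPY-GDP (250 nM) complex with EPAC2 (100 nM) and GDP (50 uM). BODIPY-GDP release tracked at 480/540 nm over 30 min at room temperature, normalized to 6.5 mM cAMP.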
EPAC1 ag: qHTS for Agonist of cAMP-regulated guanine nucleotide exchange factor 3 (EPAC1): primary screen. EPAC1 agonist qHTS, biochemical assay; response scale: 100% = response to 6.5 mM cAMP. Potency, µM (top dose mostly 154 µM), hits mostly activators. 0.073% of 360,000 active; note: nearly all actives have a fitted effect of over 60% in size
Target sequence (O95398 whole entry, looked up): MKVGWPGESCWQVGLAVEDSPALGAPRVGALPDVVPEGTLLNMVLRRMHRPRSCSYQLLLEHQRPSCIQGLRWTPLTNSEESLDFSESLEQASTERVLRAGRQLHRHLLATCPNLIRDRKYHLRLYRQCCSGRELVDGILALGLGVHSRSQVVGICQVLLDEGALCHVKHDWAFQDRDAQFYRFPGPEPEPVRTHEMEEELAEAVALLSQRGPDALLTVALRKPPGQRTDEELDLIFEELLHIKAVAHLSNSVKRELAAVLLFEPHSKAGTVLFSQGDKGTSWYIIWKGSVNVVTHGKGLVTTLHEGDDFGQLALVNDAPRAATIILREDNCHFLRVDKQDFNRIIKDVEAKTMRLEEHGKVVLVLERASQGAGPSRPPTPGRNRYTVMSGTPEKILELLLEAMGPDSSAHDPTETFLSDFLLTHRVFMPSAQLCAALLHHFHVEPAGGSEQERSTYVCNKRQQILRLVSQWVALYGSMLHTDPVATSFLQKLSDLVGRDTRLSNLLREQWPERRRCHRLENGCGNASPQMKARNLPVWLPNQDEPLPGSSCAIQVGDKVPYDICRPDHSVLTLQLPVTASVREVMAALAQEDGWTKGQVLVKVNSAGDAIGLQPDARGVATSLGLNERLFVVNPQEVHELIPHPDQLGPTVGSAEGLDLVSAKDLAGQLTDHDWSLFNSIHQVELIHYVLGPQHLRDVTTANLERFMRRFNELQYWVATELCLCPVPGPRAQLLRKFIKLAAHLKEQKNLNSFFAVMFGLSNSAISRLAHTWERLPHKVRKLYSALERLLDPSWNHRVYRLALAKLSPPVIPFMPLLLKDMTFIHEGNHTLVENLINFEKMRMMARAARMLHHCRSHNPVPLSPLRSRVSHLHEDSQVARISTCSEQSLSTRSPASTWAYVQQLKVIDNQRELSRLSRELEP
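Normalized to 6.5 mM cAMP, activity reflects EPAC1-catalysed release of BODIPY-GDP from Rap1B, followed kinetically over 30 min at 480 nm excitation, 540 nm emission. Reaction contained 100 nM EPAC1, 250 nM Rap1B-BODIPY-GDP, 50 uM GDP.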
KCNH2 3.1 inh: qHTS for Inhibitors of KCHN2 3.1: Mutant qHTS | activity change, % (tested at about 1.8 µM) | Potassium voltage-gated channel subfamily H member 2, brain isoform KCNH2 3.1 (human) | U2OS KCNH2 3.1, thallium flux FluxOr; hits give low values | 0.95% of 340,000 active;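 active = maximum activity change below -70%; inconclusive = maximum activity change from -70% to -50%; inactive = maximum activity change above -50%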;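 note: thallium influx rate constant from kinetic fluorescence after stimulation buffer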
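We transduce U2OS cells with the mutant 3.1 virus, culture them overnight, load FluxOr with Red40 quencher for 45 min, then add stimulation buffer and read kinetically for 2 min to derive a normalized rate constant.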
EPAC1 antag: qHTS for Antagonist of cAMP-regulated guanine nucleotide exchange factor 3 (EPAC1): primary screen | EPAC1 GEF assay, Rap1b-BODIPY-GDP exchange fluorescence | AID 720709, 2013 | 0.14% of 360,000 active | Rap guanine nucleotide exchange factor 3 (Homo sapiens), O95398 | Potency, µM (top dose mostly 115 µM), usual class: inhibitors; note: nearly all actives have a fitted effect of over 50% in size
hERG WT inh: qHTS for Inhibitors of KCHN2 3.1: Wildtype qHTS. Voltage-gated inwardly rectifying potassium channel KCNH2 (Homo sapiens), Q12809. U2OS, BacMam KCNH2, thallium flux FluxOr; hits give low values. activity change, % at 1.84 µM. 0.37% of 340,000 active. AID 720551, 2013;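 active = maximum activity change below -70%; inconclusive = maximum activity change between -70% and -50%; inactive = maximum activity change above -50%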
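U2OS cells were transduced with wild-type KCNH2 virus (2.03 x 10^8 / mL) for 4 h at room temperature, then cultured overnight at 37 C. Thallium flux was read with FluxOr dye. Rate constants were normalized to DMSO controls.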
Large screens that a line does not name were inactive; ! = not confirmed by another sample. Unless noted, calls come from the whole dose curve; as a rule, active = well fitted curve in the direction sought with a large enough effect; inconclusive = small, poorly fitted or top-dose-only effect, or another doubt; inactive = no such curve, though single readings can be large; an effect the other way counts as inactive or inconclusive.

Cc1ccccc1-c1cc2nc(Oc3ccc4c(c3)OCO4)n(C)c(=O)c2s1	none (no result: KCNH2 3.1 inh, hERG WT inh)
S=c1[nH]c(-c2ccc(Cl)cc2)cs1	none
O=C(NCC(c1ccco1)N1CCCC1)c1ccc(Cl)c(S(=O)(=O)N2CCc3ccccc32)c1 (stereo not given)	KCNH2 3.1 inh -77
COc1ccc(NC(=O)CN(C)C(=O)c2cc(CN3C(=O)c4ccccc4C3=O)ccc2OC)cc1	none
CC(=O)NC(c1ccc(Cl)cc1Cl)c1ccc2cccnc2c1O (stereo not given)	EPAC2 antagonist 20µM, EPAC1 antag inconclusive
COc1ccc(CNc2nc(-c3cccnc3)nn2S(C)(=O)=O)cc1	KCNH2 3.1 inh -76
CCC(Oc1ccccc1)C(=O)N1CCC(C(N)=O)CC1 (stereo not given)	hERG WT inh -109
Fc1cccc(Cl)c1Cn1nnc(-c2ccc(N3CCOCC3)cc2)n1	none
CCOC(=O)N1CCN(Cc2nc(N)nc(Nc3ccc(Cl)cc3)n2)CC1	KCNH2 3.1 inh -100
CCN(CC)c1ccc2cc(-c3nnc(-c4ccccc4)o3)c(=O)oc2c1	EPAC2 agonist 35µM, EPAC1 ag inconclusive, hERG WT inh -96
O=C(Nc1ccc(OCC(=O)N2CCOCC2)cc1)Nc1cccc(Cl)c1	KCNH2 3.1 inh -82.2
N#Cc1c(NC(=O)C2CC=CCC2C(=O)O)sc2c1CCCCCC2 (stereo not given)	EPAC1 antag 79.4µM
O=S(=O)(NCCSc1ccccc1)c1ccc(F)cc1	none
Cc1ccc(S(=O)(=O)Nc2cccc(C(=O)NC3CCN(Cc4ccccc4)CC3)c2)cc1F	KCNH2 3.1 inh -80.4
O=C(OCC(=O)N(CCc1ccccc1)Cc1ccccc1)c1cccc(S(=O)(=O)N2CCOCC2)c1	none
COc1cc(/C=N/NC(=O)C2CCN(CC(O)COCc3ccccc3)CC2)ccc1O (stereo not given)	KCNH2 3.1 inh -99.1, hERG WT inh -128.2
Cc1cccc(C)c1NC(=O)C1(C)CN(S(C)(=O)=O)CC(=O)N1CCc1c[nH]c2ccccc12 (stereo not given)	none (no result: KCNH2 3.1 inh, hERG WT inh)
C=CCn1c(SC(C)C(=O)Nc2ccc(F)c(F)c2F)nnc1C1CC1 (stereo not given)	KCNH2 3.1 inh -128
Cc1ccc(-c2nc(NC(=O)c3nn(C)cc3[N+](=O)[O-])sc2C)cc1C	KCNH2 3.1 inh -82
Cc1ccccc1OCCCC(=O)Nc1ccc(S(=O)(=O)Nc2onc(C)c2C)cc1	none
Cc1ccc(S(=O)(=O)CC2CSc3nnc(C)c(=O)n32)cc1 (stereo not given)	KCNH2 3.1 inh -93
CCOc1cc(C(=O)Nc2ccc(S(=O)(=O)NC3=NCCCCC3)cc2)cc(Br)c1OC	none
N#CCC(=O)N/N=C/c1ccc(Cl)cc1	KCNH2 3.1 inh -73
CCc1nnc(NC(=O)CSc2nc3cc4c(cc3cc2C)OCCO4)s1	none
O=c1c(/C=C(\O)c2ccccc2)nc2ccccc2n1-c1ccccc1	EPAC2 agonist 100µM, EPAC1 ag 100µM
COC(=O)C1(C)COP(=O)(Nc2ccc(OC)cc2)OC1 (stereo not given)	none (no result: KCNH2 3.1 inh, hERG WT inh)
CCN(C[C@H]1N[C@@](C)(C(=O)OC)[C@H]2C(=O)N(C)C(=O)[C@@H]12)C(=O)COc1ccccc1	hERG WT inh -218
CCc1cccc(CC)c1N1C(=O)C2=C(SCCCS2)C1=O	EPAC2 agonist 112µM, EPAC1 ag 100µM
